esBAF inh: inhibitors of esBAF chromatin remodeling in mouse ES cells; Bmi1-luciferase knock-in reporter, 24 h; 100% = twice the neutral-well signal; actives 2% (n = 350,000); reporter increase, % at 12.5 µM; AID 602393; in the data active = activation above about 40%; inconclusive = no clear call, values can overlap the other calls;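 note: a rise in the Bmi1 reporter signal indicates esBAF inhibition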
ssDAF-12 act: S. stercoralis DAF-12 activation, primary screen. HEK293 ssDAF-12/GRIP1 lit1-tk-luc reporter, luminescence; % of 3 µM dafachronic acid response. activation, % at 6.8 µM. actives 1% (n = 370,000);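 active = activation above the mean over all tested compounds plus 3 SD, cut at about 0.9% in these data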
Wnt bcat act: activates Wnt/beta-catenin signaling in a reporter cell assay. activator, plate reader. AID 743398. activation, % at 9.35 µM. actives 1.2% (n = 300,000); in the data active = activation above about 30%, passing the limit was not always enough; inconclusive = no clear call, values can overlap the other calls
hcDAF-12 act: H. contortus DAF-12 activation, primary screen; AID 652067; HEK293 hcDAF-12 lit1-tk-luc reporter, luminescence; 0% DMSO, 100% Δ7-dafachronic acid; actives 1.4% (n = 370,000); activation, % at 6.8 µM;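 active = activation above the mean of all tested compounds plus 3 SD, cut at about 5.5% in these data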
DAX1 StAR inh: DAX1 (NR0B1) inhibition, primary screen; HEK293T StAR-luciferase reporter, SF-1/DAX-1 repression relief; inhibition, % at 6.8 µM; actives 1.1% (n = 370,000); AID 652010;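 active = inhibition above the mean over all tested compounds plus 3 SD, cut at about 3.6% in these data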;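 note: higher inhibition means more luminescence from relief of DAX-1 repression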
hgDAF-12 ag: activates the H. glycines DAF-12 receptor ligand-binding domain. HEK293 GAL4-hgDAF12 UAS-luciferase reporter, agonist luminescence; normalized to butyrate control. activation, % at 6.8 µM. actives 1.8% (n = 370,000);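 active = activation above a cutoff set at the mean of all screened compounds plus 3 SD, cut at about 10% in these data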
A number is an active result. The list is not random: actives were taken first. Their share in the collection is about 4.2%.

For CSc1ccc(N2C(=O)NC3(CCCCC3)C2=O)cc1 the results were esBAF inh 62, ssDAF-12 act inactive, Wnt bcat act inactive, hcDAF-12 act inactive, DAX1 StAR inh inactive and hgDAF-12 ag inactive.
For Cc1cccnc1NC(=S)Nc1ncccc1C the results were esBAF inh inactive, ssDAF-12 act inactive, Wnt bcat act inactive, hcDAF-12 act inactive, DAX1 StAR inh inactive and hgDAF-12 ag 11.4.
Screening COC(=O)c1ccc(NC(=S)Nc2ccccn2)cc1 returned esBAF inh 57.5, ssDAF-12 act inactive, hcDAF-12 act inactive, DAX1 StAR inh inactive and hgDAF-12 ag 11.8.
Nc1ccc(N=Nc2ccccc2O)c(N)c1 was read as ssDAF-12 act 1.6, Wnt bcat act 49, hcDAF-12 act inactive, DAX1 StAR inh inactive and hgDAF-12 ag inactive.
Screening Cc1cc2c([nH]c3ccccc32)c(C)n1 returned esBAF inh inactive, ssDAF-12 act inactive, Wnt bcat act inactive, hcDAF-12 act inactive, DAX1 StAR inh inactive and hgDAF-12 ag inactive.
`C[C@@H]1CN([C@H](C)CO)C(=O)c2cc(NS(=O)(=O)c3ccc(F)cc3)ccc2O[C@@H](C)CCCCO[C@@H]1CN(C)C(=O)CCCN(C)C` gave esBAF inh inactive.
`C/C(NC(=O)c1cccc(F)c1)=C1/C(=O)C[C@@H]2[C@H]1C2(C)C` gave esBAF inh 64.8, ssDAF-12 act inactive, hcDAF-12 act inactive, DAX1 StAR inh inactive and hgDAF-12 ag inactive.
`CO[C@H]1CN(C)C(=O)c2cc(NC(=O)c3ccc(F)cc3)ccc2OC[C@@H](C)N(Cc2cocn2)C[C@@H]1C` gave esBAF inh inactive.
For COc1ccc2nc(Nc3sc4c(c3C(N)=O)CCCC4)sc2c1 the results were esBAF inh inconclusive, ssDAF-12 act inactive, Wnt bcat act inactive, hcDAF-12 act 6.4, DAX1 StAR inh inactive and hgDAF-12 ag inactive.
For Cc1nc(SCCc2ccccc2)[nH]c(=O)c1C the results were esBAF inh 49.9.
COC(=O)C(Cc1c[nH]c2ccccc12)NC(=O)CNC(C)=O (stereo unspecified) was read as esBAF inh inactive, ssDAF-12 act inactive, hcDAF-12 act inactive, DAX1 StAR inh inactive and hgDAF-12 ag inactive.
Screening COCCC(=O)N1CCC(C(=O)Nc2ccc(Oc3ccccc3)nc2)CC1 returned esBAF inh inactive, ssDAF-12 act inactive, Wnt bcat act inactive, hcDAF-12 act 5.8, DAX1 StAR inh inactive and hgDAF-12 ag inactive.
O=C(N/N=C/c1ccsc1)c1ccc2c(c1)OCO2 was read as esBAF inh 49, ssDAF-12 act inactive, Wnt bcat act inactive, hcDAF-12 act inactive, DAX1 StAR inh inactive and hgDAF-12 ag inactive.
For COc1ccc(OC)c(NC(=O)N2CCCc3ccccc32)c1 the results were esBAF inh inactive, ssDAF-12 act inactive, Wnt bcat act inactive, hcDAF-12 act inactive, DAX1 StAR inh inactive and hgDAF-12 ag inactive.
O=C(Nc1ccc(-c2nc3ccccc3o2)cc1)c1ccc2c(c1)OCO2 was read as esBAF inh inactive, ssDAF-12 act inactive, Wnt bcat act inactive, hcDAF-12 act inactive, DAX1 StAR inh inactive and hgDAF-12 ag inactive.
Screening COc1ccc(C(=O)N/N=C(\N)c2cc3ccccc3oc2=O)cc1 returned esBAF inh inactive, ssDAF-12 act inactive, Wnt bcat act inactive, hcDAF-12 act inactive, DAX1 StAR inh inactive and hgDAF-12 ag inactive.
`O=C(C[C@@H]1C[C@@H]2c3cc(NC(=O)Nc4ccccc4)ccc3O[C@@H]2[C@@H](CO)O1)NCCN1CCCCC1` gave esBAF inh inactive.
For C=CCNc1nc(Nc2ccccc2F)nc(OCC)n1 the results were esBAF inh 85, ssDAF-12 act inactive, Wnt bcat act inactive, hcDAF-12 act inactive, DAX1 StAR inh inactive and hgDAF-12 ag inactive.
For COc1ccc(CN2[C@@H]3CN(C(=O)c4ccccc4)c4ccccc4[C@@H]3[C@@H]2CO)cc1 the results were esBAF inh inactive.
COc1ccc(NC(=O)N(C)C[C@H]2Oc3c(NS(=O)(=O)c4ccc(Cl)cc4)cccc3C(=O)N([C@H](C)CO)C[C@@H]2C)cc1 was read as esBAF inh inactive.
For Clc1ccc(/C=N/N2CCCCC2)cc1 the results were ssDAF-12 act inactive, Wnt bcat act 33, hcDAF-12 act inactive, DAX1 StAR inh inactive and hgDAF-12 ag inactive.
Screening CCN(CC)c1ccc(C(=O)Nc2ccccc2)cc1[N+](=O)[O-] returned ssDAF-12 act inactive, Wnt bcat act inactive, hcDAF-12 act inactive, DAX1 StAR inh inactive and hgDAF-12 ag 12.
N/C(=N\OC(=O)Cc1cccc2ccccc12)c1ccccn1 was read as ssDAF-12 act inactive, Wnt bcat act 42.2, hcDAF-12 act 5.8, DAX1 StAR inh inactive and hgDAF-12 ag inactive.
`Cc1c(/C=N\NC(=O)C2COc3ccccc3O2)c2ccccc2n1C` (stereo unspecified) gave ssDAF-12 act inactive, hcDAF-12 act inactive, DAX1 StAR inh inactive and hgDAF-12 ag inactive.
`O=C(O)CN1C(=O)/C(=C\c2cccc(OC(=O)c3ccco3)c2)SC1=S` gave esBAF inh inactive, ssDAF-12 act inactive, Wnt bcat act inactive, hcDAF-12 act inactive, DAX1 StAR inh inactive and hgDAF-12 ag inactive.
`C[C@@H]1CN([C@@H](C)CO)C(=O)c2cc(-c3cccc(F)c3)cnc2O[C@@H]1CN(C)Cc1cccnc1` gave esBAF inh inactive.
For CC(=O)c1c(C)[nH]c(C(=O)Nc2nccs2)c1C the results were esBAF inh inactive, ssDAF-12 act inactive, Wnt bcat act inactive, hcDAF-12 act inactive, DAX1 StAR inh inactive and hgDAF-12 ag 12.0.
Nc1nnc(SCc2ccc(F)cc2Cl)s1 was read as esBAF inh inactive and Wnt bcat act inactive.
O=C(C[C@@H]1CC[C@H]2[C@@H](COC[C@@H](O)CN2C(=O)c2ccccc2F)O1)NCc1ccc(Cl)cc1 was read as esBAF inh inactive.
For Cc1ccc(C(=O)O/N=C(\N)c2ccc(Br)cc2)cc1 the results were esBAF inh 81.9, ssDAF-12 act inactive, hcDAF-12 act inactive, DAX1 StAR inh inactive and hgDAF-12 ag inactive.
Screening COc1ccc(C(=O)N2CCc3ccc(NC(=O)c4ccccn4)cc3C2)cc1F returned esBAF inh 52.4, ssDAF-12 act inactive, Wnt bcat act inactive, hcDAF-12 act inactive, DAX1 StAR inh inactive and hgDAF-12 ag inactive.

Screening data from PubChem BioAssay.
